# A number with no mark means an inactive call. Results filed as inconclusive are left out. This is one part of the list. Where a call stands in place of a potency, no number is given. The source made the active and inactive calls. Unless noted, calls come from the whole dose curve; as a rule, active = well fitted curve in the direction sought with a large enough effect; inconclusive = small, poorly fitted or top-dose-only effect, or another doubt; inactive = no such curve, though single readings can be large; an effect the other way counts as inactive or inconclusive.
# How the values were obtained:
# [1] = qHTS Assay for Inhibitors of Fructose-1,6-bisphosphate Aldolase from Giardia Lamblia: Giardia lamblia growth inhibition (AID 2785); details: Giardia lamblia trophozoite growth inhibition; series mostly up to 57.5 µM; note: nearly all actives have a fitted effect of over 70% in size
# Procedure, shortened: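 G. lamblia WB trophozoites (100 cells/well) were grown with compound at 37C for 48 h in modified TYI-S-33 medium, pH 7.0. Growth was measured by ATPlite luminescence after 20 min at room temperature.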
# [2] = qHTS Assay for Inhibitors of Fructose-1,6-bisphosphate Aldolase from Giardia Lamblia: Mammalian cellular toxicity (AID 2786); details: mammalian cell viability counter-screen; series mostly up to 57.5 µM;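 note: compound exposure lasted 48 h before reading; nearly all actives have a fitted effect of over 60% in size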
# Procedure, shortened: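 CHO cells seeded at 250 cells/well with pin-tool-added compound, incubated 48 h at 37 °C, 5% CO2. Viability read as ATP content by ATPlite luminescence after 20 min.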
# [3] = biological target: Fructose-bisphosphate aldolase (Giardia intestinalis (strain ATCC 50803 / WB clone C6)) (UniProt A8B2U2); assay: qHTS Assay for Inhibitors of Fructose-1,6-bisphosphate Aldolase from Giardia Lamblia: Primary screen confirmation (AID 2787); details: purified Giardia aldolase enzyme activity; series mostly up to 57.5 µM;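 note: aldolase product measured through coupled diaphorase step turning resazurin into fluorescent resorufin; nearly all actives have a fitted effect of over 45% in size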
# Chain of Fructose-bisphosphate aldolase (Giardia intestinalis (strain ATCC 50803 / WB clone C6)) (A8B2U2 whole entry, looked up): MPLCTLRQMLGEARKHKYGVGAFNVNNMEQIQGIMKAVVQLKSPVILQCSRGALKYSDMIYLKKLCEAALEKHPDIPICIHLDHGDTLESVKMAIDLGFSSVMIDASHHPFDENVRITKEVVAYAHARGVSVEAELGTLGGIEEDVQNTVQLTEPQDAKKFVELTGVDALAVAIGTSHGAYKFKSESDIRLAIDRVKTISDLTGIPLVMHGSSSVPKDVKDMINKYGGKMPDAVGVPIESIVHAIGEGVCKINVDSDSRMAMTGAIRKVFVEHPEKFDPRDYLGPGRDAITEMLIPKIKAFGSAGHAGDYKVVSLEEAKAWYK
# Procedure, shortened: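 FBPA (40 nM in enzyme reagent, with 30 uM ZnCl2) was preincubated 10 min at RT with compound up to 57.5 uM final. Substrate plus coupled detection system was then added, and fluorescence (525/598 nm) was read after 20 min at RT.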
# [4] = biological target: Fructose-bisphosphate aldolase A (Oryctolagus cuniculus) (UniProt P00883); assay: qHTS Assay for Inhibitors of Fructose-1,6-bisphosphate Aldolase from Giardia Lamblia: Rabbit FBPA Selectivity (AID 2794); details: Rabbit muscle FBPA enzyme inhibition, selectivity counter-screen; series mostly up to 57.5 µM; note: nearly all actives have a fitted effect of over 60% in size
# Chain of Fructose-bisphosphate aldolase A (Oryctolagus cuniculus) (P00883 whole entry, looked up): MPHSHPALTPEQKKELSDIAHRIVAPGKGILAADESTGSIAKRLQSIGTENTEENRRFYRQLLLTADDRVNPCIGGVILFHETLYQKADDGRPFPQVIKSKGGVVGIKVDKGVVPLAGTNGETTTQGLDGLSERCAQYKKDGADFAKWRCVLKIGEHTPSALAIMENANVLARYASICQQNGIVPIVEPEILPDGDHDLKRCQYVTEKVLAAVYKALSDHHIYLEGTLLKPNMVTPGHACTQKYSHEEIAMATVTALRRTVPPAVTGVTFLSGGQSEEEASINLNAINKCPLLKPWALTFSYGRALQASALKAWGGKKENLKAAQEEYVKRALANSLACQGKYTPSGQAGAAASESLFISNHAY
# Procedure, shortened: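 Titrations up to 57.5 uM (final) were pin-transferred onto the coupling enzyme mix and held 10 min at room temperature. Substrate with the coupled detection system and AmpLite Red followed, and after 20 min fluorescence was measured.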
# [5] = qHTS Assay for Inhibitors of Fructose-1,6-bisphosphate Aldolase from Giardia Lamblia: Coupling assay counterscreen confirmation (AID 2795); details: GAPDH coupling enzyme counterscreen, biochemical; series mostly up to 57.5 µM; note: nearly all actives have a fitted effect of over 55% in size
# Procedure, shortened: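 Concentration-response counterscreen (up to 57.5 uM final) of aldolase-screen hits against coupling enzymes only. Substrate, coupling system and AmpLite Red were added after a 10 min RT preincubation; fluorescence was taken 20 min later at 525/598 nm.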
# [6] = system: HIV-1 nucleocapsid protein NCp7 (binding to TG oligonucleotide); assay: HIV Nucleocapsid (AID 346; call rule not given here;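 note: potency is the fitted concentration of half-maximal effect; potency is for inhibitors that block NC binding and lower polarization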); details: HIV-1 NC / fluorescein-TGTGTGTG probe, fluorescence polarization
# Procedure, shortened: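 Reagents dispensed (10 nM TG4xF, 100 nM HIV-1 NC), plates spun, compounds pin-transferred, then incubated 1 hr at room temperature before FP imaging. Buffer: Hepes pH 7.5, 250mM NaCl, 1uM ZnCl2, 100 uM TCEP, 5 mM 2-mercaptoethanol.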
# [7] = Counterscreen for APE1 Inhibitors: Fluorescent Dye Displacement Assay (AID 2564); details: DNA fluorescent dye displacement counterscreen, fluorescence; series mostly up to 28.5 µM;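 note: loss of thiazole orange fluorescence as the dye is displaced from duplex DNA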; note: potency is the fitted concentration of half-maximal effect
# Procedure, shortened: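 Loss of Thiazole Orange fluorescence marks promiscuous DNA binders. The dye (250 nM) is mixed with 50 nM abasic-site dsDNA in pH7.5 Tris buffer containing MgCl2, then compounds are added and emission is read once.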
# [8] = biological target: Endonuclease 4 (Escherichia coli (strain K12)) (UniProt P0A6C1); assay: Counterscreen for APE1 Inhibitors: qHTS Assay for Inhibitors of Endonuclease IV (AID 2565); details: E. coli Endo IV, fluorogenic AP-site DNA cleavage; series mostly up to 27.1 µM
# Procedure, shortened: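 Read-out: fluorescence rise (ex 525/em 598 nm) from incision of a TAMRA/BHQ-2 double-stranded THF abasic-site substrate (50 nM), measured kinetically; third-minus-first read difference gave reaction progress. Enzyme 2 nM.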
# [9] = biological target: DNA repair nuclease/redox regulator APEX1 (Homo sapiens) (UniProt P27695); assay: Confirmation qHTS Assay for Inhibitors of the Human Apurinic/apyrimidinic Endonuclease 1 (APE1) (AID 2572); details: purified APE1, fluorogenic abasic-site DNA cleavage; note: potency is the fitted concentration of half-maximal effect; nearly all actives have a fitted effect of over 30% in size
# Chain of DNA repair nuclease/redox regulator APEX1 (Homo sapiens) (P27695 whole entry, looked up): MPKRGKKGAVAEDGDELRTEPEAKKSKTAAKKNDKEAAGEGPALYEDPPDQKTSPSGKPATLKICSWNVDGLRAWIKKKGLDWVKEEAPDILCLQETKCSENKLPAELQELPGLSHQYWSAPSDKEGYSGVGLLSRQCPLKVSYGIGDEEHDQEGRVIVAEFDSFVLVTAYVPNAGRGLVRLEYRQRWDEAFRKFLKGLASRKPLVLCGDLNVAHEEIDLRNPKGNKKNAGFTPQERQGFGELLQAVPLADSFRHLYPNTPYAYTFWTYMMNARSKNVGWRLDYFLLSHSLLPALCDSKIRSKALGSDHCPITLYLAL
# Procedure, shortened: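 APE1 preincubated 15 min RT with compound; 50 nM TAMRA/BHQ-2 THF-abasic duplex added; kinetic fluorescence, 3 reads at 60 s intervals, Ex 525/Em 598; progress = read 3 minus read 1.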
# [10] = biological target: DNA repair nuclease/redox regulator APEX1 (Homo sapiens) (UniProt P27695); assay: qHTS FP-Based Assay for Inhibitors of the Human Apurinic/apyrimidinic Endonuclease 1 (APE1) (AID 2573); details: APE1 binding to TAMRA-labelled double-stranded DNA, fluorescence polarization displacement; series mostly up to 28.5 µM
# Source text: The apurinic/apyrimidinic endonuclease APE1 is the primary mammalian enzyme responsible for the removal of abasic (or AP) sites in DNA and functions centrally in the base excision DNA repair (BER) pathway. […] Thus, targeting APE1 could improve the efficacy of current treatment paradigms by promoting selective sensitization or protection of diseased and normal cells, respectively.
# In order to gain insight into the mode of action of confirmed APE1 inhibitors, we implemented a miniaturized fluorescence polarization assay designed to report on compounds which competitively displace ds-DNA substrate. The fluorescence polarization assay has been implemented in 384- and 1536-well format for binding of TAMRA-labeled double-stranded DNA probe not containing a quencher. The binding of protein to DNA is inhibited by ATA, a general inhibitor of APE1 activity.
# See also related primary fluorogenic assay (AID 2517). […]
# Three uL of enzyme were dispensed to 1536-well Greiner black solid bottom plates. […] The plates were immediately transferred into ViewLux High-throughput CCD imager (Perkin-Elmer) in order to measure the reaction progress in kinetic mode (three reads every 60 seconds) using 525 nm excitation and 598 nm emission fluorescence protocol. The fluorescence intensity difference between the third and the first time points was used to compute reaction progress.
# [11] = biological target: Cytochrome P450 3A4 (Homo sapiens) (UniProt P08684); assay: qHTS Assay for Activators of Cytochrome P450 3A4 (AID 885); details: recombinant CYP3A4, Luciferin-PPXE luminescence, 60 min; series mostly up to 57.1 µM; note: nearly all actives have a fitted effect of over 65% in size
# Chain of Cytochrome P450 3A4 (Homo sapiens) (P08684 whole entry, looked up): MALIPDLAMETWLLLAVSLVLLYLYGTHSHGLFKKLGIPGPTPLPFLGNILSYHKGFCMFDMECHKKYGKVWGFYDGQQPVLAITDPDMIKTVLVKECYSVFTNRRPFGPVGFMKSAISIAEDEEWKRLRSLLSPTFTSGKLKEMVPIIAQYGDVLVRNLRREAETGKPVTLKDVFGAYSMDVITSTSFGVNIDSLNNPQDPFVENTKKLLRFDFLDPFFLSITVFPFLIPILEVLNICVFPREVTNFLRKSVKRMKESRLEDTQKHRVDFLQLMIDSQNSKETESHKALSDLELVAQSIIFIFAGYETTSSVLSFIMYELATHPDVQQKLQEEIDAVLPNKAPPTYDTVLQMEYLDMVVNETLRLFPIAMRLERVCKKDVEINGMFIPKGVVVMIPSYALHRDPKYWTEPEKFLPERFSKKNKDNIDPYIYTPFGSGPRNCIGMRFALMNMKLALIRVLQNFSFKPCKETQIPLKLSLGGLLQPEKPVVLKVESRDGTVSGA
# Procedure, shortened: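 Using 20nM recombinant human CYP3A4 in potassium phosphate (200mM), substrate Luciferin-PPXE at 25uM, luminescent luciferin detection followed a 60-min RT NADPH reaction; data scaled to 57 uM ketoconazole.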
# [12] = qHTS assay to identify small molecules that stimulate interleukin-8 (IL-8) secretion (AID 651758; active = well fitted activation curve with a large enough effect in the signal ratio; the % refers to the signal ratio); details: HTRF ratio (665/615); series mostly up to 92.2 µM
# Procedure, shortened: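 Compounds are added to THP-1 cells (2000 per well) and left 16 hrs at 37 C. A labeled anti-IL-8 antibody pair is then added, and IL-8 secretion is measured by time-resolved FRET after 1-3 hrs at room temperature.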
# [13] = biological target: Androgen receptor (Homo sapiens) (UniProt P10275); assay: qHTS assay for small molecule agonists of androgen receptor signaling (AID 588515; active = well fitted curve in the direction sought with a large enough effect in the signal ratio, with a control signal flat; the % refers to the signal ratio); details: AR-UAS-bla HEK293, beta-lactamase ratio, agonist 16 h; stronger effect = higher value
# Chain of Androgen receptor (Homo sapiens) (P10275 whole entry, looked up): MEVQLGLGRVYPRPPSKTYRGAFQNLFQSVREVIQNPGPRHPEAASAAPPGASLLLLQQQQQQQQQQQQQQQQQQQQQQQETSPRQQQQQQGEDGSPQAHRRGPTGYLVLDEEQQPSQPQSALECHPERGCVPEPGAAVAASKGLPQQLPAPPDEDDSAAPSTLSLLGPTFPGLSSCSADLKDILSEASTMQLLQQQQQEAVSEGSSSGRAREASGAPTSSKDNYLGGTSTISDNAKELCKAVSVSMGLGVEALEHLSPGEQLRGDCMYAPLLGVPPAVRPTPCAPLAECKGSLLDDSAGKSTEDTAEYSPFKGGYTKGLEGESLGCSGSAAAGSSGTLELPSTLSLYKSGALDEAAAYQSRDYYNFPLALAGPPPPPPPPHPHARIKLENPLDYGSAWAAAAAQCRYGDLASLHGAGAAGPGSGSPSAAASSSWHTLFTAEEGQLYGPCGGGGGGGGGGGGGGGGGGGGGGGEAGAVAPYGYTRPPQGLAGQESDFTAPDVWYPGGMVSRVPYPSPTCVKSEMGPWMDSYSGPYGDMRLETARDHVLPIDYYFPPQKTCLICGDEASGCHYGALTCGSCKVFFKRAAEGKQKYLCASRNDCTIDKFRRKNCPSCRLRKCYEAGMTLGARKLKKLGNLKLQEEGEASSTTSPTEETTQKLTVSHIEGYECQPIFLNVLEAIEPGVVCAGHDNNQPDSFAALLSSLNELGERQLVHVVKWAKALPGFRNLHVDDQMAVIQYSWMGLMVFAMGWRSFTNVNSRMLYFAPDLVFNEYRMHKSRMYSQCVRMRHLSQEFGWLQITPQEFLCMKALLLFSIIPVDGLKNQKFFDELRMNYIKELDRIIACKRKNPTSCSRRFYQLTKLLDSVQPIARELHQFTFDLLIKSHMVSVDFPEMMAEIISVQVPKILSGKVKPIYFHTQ
# Procedure, shortened: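 Stimulation of an AR-responsive β-lactamase reporter in GripTite HEK293 cells was measured after 16 h compound exposure at 37 °C, via CCF4 fluorescence after 2 h RT. EC50 from Hill fits, normalized to R1881 at 30 nM.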
# [14] = biological target: Bile acid receptor (Homo sapiens) (UniProt Q96RI1); assay: qHTS assay for small molecule agonists of farnesoid X receptor signaling (AID 588527; calls by dose curve); details: HEK293T FXR-UAS-bla, beta-lactamase ratio, 16 h; stronger effect = higher value
# Chain of Bile acid receptor (Homo sapiens) (Q96RI1 whole entry, looked up): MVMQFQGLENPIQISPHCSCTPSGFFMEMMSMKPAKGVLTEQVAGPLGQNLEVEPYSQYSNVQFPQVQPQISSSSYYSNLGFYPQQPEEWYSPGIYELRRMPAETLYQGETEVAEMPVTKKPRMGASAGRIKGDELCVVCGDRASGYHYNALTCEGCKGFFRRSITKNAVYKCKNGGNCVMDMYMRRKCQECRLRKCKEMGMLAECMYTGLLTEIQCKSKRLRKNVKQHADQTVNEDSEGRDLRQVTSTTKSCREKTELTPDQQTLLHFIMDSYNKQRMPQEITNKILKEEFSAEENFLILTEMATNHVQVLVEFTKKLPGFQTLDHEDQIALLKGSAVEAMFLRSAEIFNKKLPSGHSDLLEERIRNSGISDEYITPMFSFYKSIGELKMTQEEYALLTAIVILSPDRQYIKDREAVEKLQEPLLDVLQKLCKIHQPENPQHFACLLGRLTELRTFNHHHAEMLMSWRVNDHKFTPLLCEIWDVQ
# Procedure, shortened: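 Quantitative HTS used FXR-UAS-bla HEK293T cells with 16 h compound incubation at 37 C. EC50 values came from concentration-response curves normalized to chenodeoxycholic acid.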
compound,measurement,setting,value
O=C(NC(=S)N1C[C@H]2C[C@H](C1)c1cccc(=O)n1C2)c1ccc(F)cc1,outcome,[1],inactive
same,outcome,[2],inactive
same,outcome,[3],inactive
same,outcome,[4],inactive
same,outcome,[5],inactive
COc1cccc(-c2cncnc2NCc2cccnc2)c1,Potency,[6],> 20 µM
Clc1ccccc1-c1cc(NCCN2CCOCC2)ncn1,Potency,[6],> 20 µM
Cc1c(C(=O)O)cccc1-n1c(C)cc(/C=C2\C(=O)NC(=O)N(c3ccc4c(c3)OCO4)C2=O)c1C,Potency,[7],inactive
same,Potency,[8],inactive
same,Potency,[9],12.6 µM (active)
same,outcome,[10],inactive
O=C(OCC1O[C@@H](OC(=O)c2cc(O)c(O)c(O)c2)[C@@H](OC(=O)c2cc(O)c(O)c(O)c2)[C@@H](OC(=O)c2cc(O)c(O)c(O)c2)[C@@H]1OC(=O)c1cc(O)c(O)c(O)c1)c1cc(O)c(O)c(O)c1 (some centres undefined),Potency,[7],3.98 µM (active)
same,Potency,[9],0.0063 µM (active)
Cc1cc(C)cc(OP(=O)(Oc2cc(C)cc(C)c2)Oc2cc(C)cc(C)c2)c1,Potency,[11],inactive
CN(C)C(=O)c1ccc(-c2nccc(-n3ccnc3)n2)cc1,Potency,[6],> 20 µM
CC(C#N)CCC#N (centres undefined),Potency,[12],inactive
COc1ccc(NC(=O)N2CCC3(CC2)CCN(C(=O)c2ccncc2)CC3)cc1,Potency,[6],> 20 µM
CN(C)c1ncc2nc(-c3cc(F)cc(F)c3)c(=O)n(-c3ccccc3)c2n1,Potency,[6],> 4 µM
COc1ccccc1CN1CCN(C(=O)Cc2ccccc2)CC1,outcome,[1],inactive
same,outcome,[2],inactive
same,outcome,[3],inactive
same,outcome,[4],inactive
same,outcome,[5],inactive
COc1cccc(Cn2c(=O)c(-c3ccccc3)nc3cnc(OC)nc32)c1,Potency,[6],> 20 µM
COc1ccc(CNCCc2c[nH]c3ccccc23)cc1OC,"activity change, negative = inhibition",[1],0.258% [at 10.4 µM]
same,outcome,[2],inactive
same,outcome,[3],inactive
same,outcome,[4],inactive
same,outcome,[5],inactive
CN(C)Cc1ccccc1-c1cc(N(C)Cc2ccco2)ncn1,Potency,[6],> 20 µM
Nc1c(Br)cc([N+](=O)[O-])cc1[N+](=O)[O-],activation,[13],-3.78%
same,activation,[14],0.276%
[O-][Cl+2]([O-])O,activation,[14],-2.85%
COc1cccc(Cn2c(=O)c(-c3cc(F)cc(F)c3)nc3cncnc32)c1,Potency,[6],> 20 µM
CCCCC(=O)N/N=C/c1c(O)n(-c2ccccc2)c(=O)[nH]c1=O,outcome,[1],inactive
same,outcome,[2],inactive
same,outcome,[3],inactive
same,outcome,[4],inactive
same,outcome,[5],inactive
COc1cccc(-c2ccc3ncnc(NCc4ccc(OC)cc4OC)c3c2)c1,Potency,[6],> 20 µM
COc1ccc(-c2nc3cnc(OC)nc3n(C3CC3)c2=O)cc1,Potency,[6],> 20 µM
FC(F)(F)c1cc(CN2CCCC3(CCNCC3)C2)cc(C(F)(F)F)c1,Potency,[6],> 20 µM
Cn1cc(-c2nc3cnc(N4CCNCC4)nc3n(C)c2=O)c2ccccc21,Potency,[6],> 20 µM
c1ccc(-c2ccc(N3CC4(CCNCC4)C3)cc2)cc1,Potency,[6],> 20 µM

# Source: PubChem BioAssay (NCATS)
